Holding throughout (design): species or system human, MV4-11 + K-562 + COLO205 + SK-N-BE2 + OVCAR-8
The subject of test [1] is PIK3CB. The note with it: read-out: apparent Kd, n = 1.
The test system of test [2] is PIK3CD. The conditions noted are these: read-out: apparent Kd, n = 1.
Test [3] has as its system PI4KA. The note with it: read-out: apparent Kd, compound concentrations: 100 nM and 1000 nM (sheet 'Samples'), n = 1.
The subject of test [4] is PIK3CA. The note with it: read-out: apparent Kd, compound concentrations: 100 nM and 1000 nM (sheet 'Samples'), n = 1.
In test [5] the test system is PIM2. The conditions noted are these: read-out: apparent Kd, n = 1.
In test [6] the test system is PIK3C3. The note with it: read-out: apparent Kd, n = 1.
For test [7], the system named is PKN2. The conditions noted are these: read-out: apparent Kd; compound concentrations: 100 nM and 1000 nM (sheet 'Samples'), CATDS: 0.34889068310517501; n = 1.
Test [8] relates to PKM. The note with it: read-out: apparent Kd; compound concentrations: 100 nM and 1000 nM (sheet 'Samples'), CATDS: 1; n = 1.
The test system of test [9] is PI4KB. The conditions noted are these: read-out: apparent Kd, compound concentrations: 100 nM and 1000 nM (sheet 'Samples'), n = 1.
The subject of test [10] is PRKD1. The conditions noted are these: read-out: apparent Kd; compound concentrations:100 nM and 1000 nM (sheet 'Samples'); n = 1.
The test system of test [11] is PRKD2. The note with it: read-out: apparent Kd; compound concentrations:100 nM and 1000 nM (sheet 'Samples'); n = 1.
Test [12] has as its system PRKD3. The note with it: read-out: apparent Kd; compound concentrations:100 nM and 1000 nM (sheet 'Samples'); n = 1.
In test [13] the test system is PIM3. The conditions noted are these: read-out: apparent Kd; compound concentrations: 100 nM and 1000 nM (sheet 'Samples'), CATDS: 1; n = 1.
Test [14] has as its system PDXK. The conditions noted are these: read-out: apparent Kd; compound concentrations: 100 nM and 1000 nM (sheet 'Samples'), CATDS: 1; n = 1.
The subject of test [15] is TGFBR2. The note with it: read-out: apparent Kd; compound concentrations: 100 nM and 1000 nM (sheet 'Samples'), CATDS: 0.45581202141121302; n = 1.
The test system of test [16] is PIK3C2A. The note with it: read-out: apparent Kd; compound concentrations: 100 nM and 1000 nM (sheet 'Samples'), CATDS: 5.6745724082573501E-2; n = 1.
In test [17] the test system is PIK3C2B. The note with it: read-out: apparent Kd; compound concentrations: 100 nM and 1000 nM (sheet 'Samples'), CATDS: 8.3411679268076702E-2; n = 1.
In test [18] the test system is PIK3CG. The note with it: read-out: apparent Kd; compound concentrations: 100 nM and 1000 nM (sheet 'Samples'), CATDS: 0.150773969962682; n = 1.
Test [19] deals with PRKDC. The note with it: read-out: apparent Kd; compound concentrations: 100 nM and 1000 nM (sheet 'Samples'), CATDS: 8.88426876970108E-2; n = 1.
Test [20] concerns PKN3. The conditions noted are these: read-out: apparent Kd; compound concentrations: 100 nM and 1000 nM (sheet 'Samples'), CATDS: 0.47947466272848499; n = 1.
[21] abbreviates: compound concentrations:100 nM and 1000 nM (sheet 'Samples').

Read-outs that look alike come from different tables or passages of the source.

As to `C[C@H]1CC[C@@H](C(=O)Nc2ccccc2)CN1c1cc(-c2ccc3c(N)n[nH]c3c2)nc(N)n1` [GSK2283293_KCGS], the figures for the potency estimated from few doses in [1] (setting [21]) and in test [2] (setting [21]) were 1130 nM and 168 nM, respectively.
Take `CN(C)CCOc1ccc(-c2cc(-c3ccc(Cl)c(O)c3)c(-c3ccncc3)[nH]2)cc1.CN(C)CCOc1ccc(-c2cc(-c3ccc(Cl)c(O)c3)c(-c3ccncc3)[nH]2)cc1.Cl.Cl` [SB-684387-B]: the values for the potency estimated from few doses in test [3] (CATDS: 0.33665131532266801) and in test [4] (CATDS: 0.97128160740856295) were 1060 nM and 16 nM, respectively.
On to `O=C1Nc2ccc(I)cc2C1=Cc1cc(Br)c(O)c(Br)c1` [GW305074X_KCGS], for which the potency estimated from few doses in test [5] (setting [21]) was 2090 nM.
Consider `O=c1cc(N2CCOCC2)nc2n(Cc3cccc(Cl)c3)ccn12` [GSK2296823A], for which the potency estimated from few doses in test [6] (setting [21]) was 667 nM; in [1] (setting [21]), 30.5 nM.
`CC(C)N1CCN(Cc2cnc(-c3cc(-c4cccc5[nH]ccc45)cc4[nH]ncc34)o2)CC1` [GSK2269557]: the potency estimated from few doses in test [2] (compound concentrations: 100 nM and 1000 nM (sheet 'Samples'), CATDS: 1) was 1.45 nM.
Turning to `CCn1c(-c2ccncc2)nc2cnccc21` [SB-735216], the potency estimated from few doses in test [2] (compound concentrations: 100 nM and 1000 nM (sheet 'Samples'), CATDS: 0.88201100485399897) was 172 nM; in test [7], 2400 nM.
On to `Cn1cc(C2=C(c3cn(C)c4ccc(OCc5ccccc5)cc34)C(=O)NC2=O)c2ccccc21` [RO0317432-000], for which the potency estimated from few doses in [8] was 1860 nM.
For `CC(C)c1ccc(O)cc1Nc1ccnc2ccc(C(F)(F)F)cc12` [GW482059X], the potency estimated from few doses in test [4] (CATDS: 0.44189081373448802) is 239 nM; in test [2] (compound concentrations: 100 nM and 1000 nM (sheet 'Samples'), CATDS: 0.57570605535332697), 139 nM.
In the case of `CCCc1ccc(S(=O)(=O)NC2CCN(c3ccnc(Nc4ccc(OC)cc4)n3)C2)cc1` (stereo not shown) [GSK1379737A], the potency estimated from few doses in test [9] (CATDS: 1) is 901 nM.
On to `Cc1c(Cn2c(C)nn3c(=O)cc(N4CCO[C@H](C)C4)nc23)cccc1C(F)(F)F` [GSK2373690A], for which the potency estimated from few doses in [1] (setting [21]) is 6.1 nM.
Turning to `Cc1cccc(-c2nc(Nc3ccc4c(cnn4C)c3)c3ccccc3n2)n1` [GW876731X], the potency estimated from few doses in [2] (setting [21]) is 158 nM; in test [10], 92.8 nM; in [11] it was 26.7 nM; in [12], 32.8 nM.
On to `CCSc1ccc(-c2nc3n(c2-c2ccncc2)CCC3)cc1.CCSc1ccc(-c2nc3n(c2-c2ccncc2)CCC3)cc1.Cl.Cl` [SKF-106164-A2], for which the potency estimated from few doses in test [13] is 1300 nM.
As for `CCn1c(-c2ccoc2)nc2cnccc21` [SB-733887], in [14], the potency estimated from few doses is 1740 nM.
Take `COC(=O)C(NC(=O)NC1CCN(c2ccnc(Nc3ccc(F)cc3)n2)C1)c1ccccc1` (stereo not shown) [GSK1379712_KCGS]: the potency estimated from few doses in [9] (CATDS: 0.55367516713285103) was 946 nM; in test [15] it was 1400 nM.
On to `Nc1ncc(-c2ccc3nccc(-c4ccncc4)c3c2)cc1S(=O)(=O)N1CCCCC1` [GSK1693850A], for which the potency estimated from few doses in test [3] (CATDS: 8.4526475439373194E-2) was 464 nM; in [9] (CATDS: 7.2380110997406405E-2), 777 nM; in test [16], 2320 nM; in [17] it was 483 nM; in test [6] (compound concentrations: 100 nM and 1000 nM (sheet 'Samples'), CATDS: 6.5868178094699706E-2), 1120 nM; in [4] (CATDS: 0.402374173970307), 6.74 nM. Further, the potency estimated from few doses in test [1] (compound concentrations: 100 nM and 1000 nM (sheet 'Samples'), CATDS: 8.8291431205062498E-2) was 406 nM; in test [2] (compound concentrations: 100 nM and 1000 nM (sheet 'Samples'), CATDS: 0.491044301139066), 4.69 nM; in test [18], 88.7 nM; in [5] (compound concentrations: 100 nM and 1000 nM (sheet 'Samples'), CATDS: 5.9438014075045897E-2), 1790 nM; in [19] it was 398 nM.
For `Nc1c(C(=O)c2cccc(C(O)(CO)CO)c2)cnn1-c1ccc(F)cc1` [RO3201790-000], the potency estimated from few doses in test [9] (CATDS: 0.52236122392279105) is 888 nM; in test [20] it was 1050 nM.
Turning to `COc1cccc(-n2ncc3c(N/N=C/c4cccc(F)c4)ncnc32)c1` [GW817394X], the potency estimated from few doses in test [4] (CATDS: 1) is 237 nM.
